Screening data from PubChem.
In the library only some 4.8% were active in any assay of this set; here they are far more common.
NALP1 yeast inh: inhibitors of NALP1 inflammasome in yeast | 280,000 compounds, 0.61% hits | S. cerevisiae NALP1/ASC/caspase-1 growth, X-gal OD620, 72 h | inhibition, % at 10 µM; in the data active = inhibition mostly above about 24%, no sharp cut-off; inactive = mostly below about 32%
TIM10 inh: growth inhibitors of TIM10 yeast strain; S. cerevisiae TIM10 strain growth, BacTiter-Glo luminescence, 24 h; inhibition, % at 10 µM; 330,000 compounds, 1.4% hits; AID 463195;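 active = inhibition of 40% or more at the single tested concentration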;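 also: wild-type TIM10 isogenic control strain grown at permissive 25 °C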
PfHsp90 yeast 2: inhibits growth of yeast expressing Plasmodium falciparum Hsp90. S. cerevisiae expressing PfHsp90, BacTiter-Glo ATP, 48 h; yeast lacking PDR1 and PDR3 efflux regulators. inhibition, % at 9.4 µM. 310,000 compounds, 0.32% hits. AID 504621;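 active = every replicate shows inhibition above about 80%, whatever the replicate mean, limit read from the data; inconclusive = mean inhibition reaches the set limit but some replicate falls short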
tim23-1 inh: growth inhibitors of tim23-1 mutant yeast. S. cerevisiae tim23-1 growth, BacTiter-Glo luminescence, 24 h. inhibition, % at 20 µM. 330,000 compounds, 1.3% hits;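 active = growth inhibition of the mutant yeast at or above 50%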;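 also: temperature-sensitive mutant grown at 25 °C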
tim10-1 inh: growth inhibitors of tim10-1 mutant yeast; S. cerevisiae tim10-1 ts strain growth, BacTiter-Glo, 24 h; inhibition, % at 20 µM; 330,000 compounds, 2.2% hits; AID 463190;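 active = inhibition of at least 40%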;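 also: mutant grown at 25 °C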
SKKanGAS inh: inhibitors of SKKanGAS S. pyogenes growth in kanamycin (SK-promoter or general growth effect); inhibition, % at 7.5 µM; 300,000 compounds, 1.3% hits; AID 1662; BacTiter-Glo, 6 h;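 active = mean replicate score, as percent of positive control median, at least 50; inconclusive = mean below 50 but one replicate at or above 50; inactive = mean and every replicate below 50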;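 also: strain carries kanamycin resistance gene driven by streptokinase promoter and grows in 40 µg/ml kanamycin; loss of luminescence reflects streptokinase promoter inhibition or plain growth inhibition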
tim10-1 confirm: tim10-1 yeast growth inhibition, confirmed | 7,400 compounds, 56% hits | shares compounds with tim10-1 inh | inhibition, % at 20 µM | AID 463213 | S. cerevisiae tim10-1 ts strain growth, BacTiter-Glo, 24 h;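 active = inhibition of yeast growth at or above a set limit in either of two repeat tests at 20 µM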;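 also: tim10-1 mutant grown at permissive 25 °C to find synthetic lethal compounds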
Each line names hits and unclear results; the compound was inactive in the other large screens (follow-up assays come after a bar, where shown).

CCSc1nc2ccccc2n1CC(N)=O	none (no result: PfHsp90 yeast 2)
Cc1cn2c(=O)c(C(=O)N3CCN(c4ccccc4)CC3)cnc2s1	none (no result: NALP1 yeast inh)
O=C(CCc1ccccc1)C(=O)N1CCCC(C(=O)c2cccc(Cl)c2)C1 (stereo not given)	tim10-1 inh 40.0 | tim10-1 confirm inactive
N[C@@H](Cc1cc(I)c(Oc2cc(I)c(O)c(I)c2)c(I)c1)C(=O)O	none (no result: NALP1 yeast inh, PfHsp90 yeast 2)
COc1ccc(-c2cc(C(=O)N3CCCCCC3)c3ccccc3n2)cc1	tim10-1 inh 52 (no result: NALP1 yeast inh, SKKanGAS inh) | tim10-1 confirm inactive
CC(C)(C)c1nn(-c2ccccc2)c2[nH]c(=O)c(CNCc3ccco3)cc12	none
Cc1ccc(NC(=S)Nc2ccc(Cl)c(Cl)c2)c(OC(F)F)c1	tim10-1 inh 61 | tim10-1 confirm 38
COc1ccc(NC2c3ncccc3C(=O)N2Cc2cccs2)cc1 (stereo not given)	none
CC1=NN(c2ccc(Cl)cc2)C(=O)C1	tim10-1 inh 47 | tim10-1 confirm inactive
CCCCN(C)S(=O)(=O)c1cc(Br)cc2c1N(C(=O)C1CC1)CC2	tim10-1 inh 42 | tim10-1 confirm 32
CC(C)C(=O)N1CCN(c2ccccc2NC(=O)c2ccc([N+](=O)[O-])o2)CC1	tim10-1 inh 59 | tim10-1 confirm 56
CCc1nc2ccccc2n1CCc1ccccc1	none
O=C(N/N=C/C=C/c1ccc([N+](=O)[O-])cc1)C1COc2ccccc2O1 (stereo not given)	tim10-1 inh 51.4 | tim10-1 confirm 37.2
COCOc1cc(O)c(C(=O)/C=C/c2ccccc2)c(OCOC)c1	tim10-1 inh 50.2 (no result: NALP1 yeast inh, PfHsp90 yeast 2) | tim10-1 confirm 41.2
COc1ccc(NC(=S)N2CCN(C(=O)C3CCCO3)CC2)c(OC)c1 (stereo not given)	none
COc1cc(C(=O)NNC(=O)c2ccc3c(c2)OCCO3)cc(OC)c1OC	none (no result: NALP1 yeast inh, SKKanGAS inh)
CCCCOc1ccc(S(=O)(=O)NNC(=O)C2Cc3c(ccc4ccccc34)O2)cc1 (stereo not given)	tim10-1 inh 45 (no result: PfHsp90 yeast 2) | tim10-1 confirm inactive
O=C(Nc1nc2ccccc2[nH]1)c1ccc(Cl)cc1	none
O=C(NCCc1ccccc1)C1CCN(C(=O)NCc2ccccc2)CC1	none (no result: PfHsp90 yeast 2)
CCOC(=O)c1nnc(-c2ccc(C)cc2)nc1Oc1ccc(Cl)cc1Cl	tim10-1 inh 50 | tim10-1 confirm 31
O=C(CS(=O)(=O)c1ccccc1)c1cc2ccccc2oc1=O	tim10-1 inh 42 | tim10-1 confirm inactive
COCC1CCN(Cc2cn[nH]c2-c2cc3ccccc3o2)C1 (stereo not given)	none
COc1cccc(NCc2ccc([N+](=O)[O-])s2)c1	tim10-1 inh 41 | tim10-1 confirm inactive
COC(=O)c1ccsc1NC(=O)CCS(=O)(=O)c1ccc(Cl)cc1	tim10-1 inh 56.2 (no result: NALP1 yeast inh) | tim10-1 confirm 59.1
CCCCCCc1ccc(OCC(=O)O)cc1OCC(=O)O	none
O=C(c1cc2ccccc2oc1=O)N(Cc1cccs1)Cc1cccs1	tim10-1 inh 42 | tim10-1 confirm inactive
CSCCC(NS(=O)(=O)c1ccc(Cl)cc1)C(=O)N1CCN(c2ccccc2)CC1 (stereo not given)	none (no result: NALP1 yeast inh, TIM10 inh, tim23-1 inh, tim10-1 inh, SKKanGAS inh)
C#CCOCCOCCOCCNc1nc(N2CCN(C(=O)CCCCCCCCCCNC(=O)[C@H](CCCCN)n3cc(CCO)nn3)CC2)nc(N2CCN(C(=O)CCCCCCCCCCNC(=O)[C@H](CCCN=C(N)N)n3cc(C[C@@H](C)CC)nn3)CC2)n1	tim10-1 inh 42 (no result: NALP1 yeast inh, SKKanGAS inh) | tim10-1 confirm inactive
CCOc1ccccc1NC1=C(Cl)C(=O)N(Cc2ccccc2)C1=O	tim10-1 inh 44 | tim10-1 confirm inactive
CCc1noc(C)c1C(=O)N1CCN(S(=O)(=O)c2ccc(C)cc2C)CC1	none (no result: NALP1 yeast inh, PfHsp90 yeast 2)
COC(=O)NCC(C)OC(=O)Nc1cccc(Cl)c1 (stereo not given)	none
COc1ccc(N/C(C)=C/C(=S)Nc2ccccc2)cc1	tim10-1 inh 40.6 | tim10-1 confirm inactive
COc1ccc(-n2cccc2/C=C2\C(=N)N3N=C(C(C)C)SC3=NC2=O)cc1	tim10-1 inh 40 | tim10-1 confirm inactive
O=S(=O)(Nc1cc(Sc2ncn[nH]2)c(O)c2ccccc12)c1ccccc1	tim10-1 inh 50.5 (no result: SKKanGAS inh) | tim10-1 confirm inactive
COc1ccc(NC(=O)C2CCCN2S(=O)(=O)c2ccc3c(c2)CCC(=O)N3)c(OC)c1 (stereo not given)	none (no result: SKKanGAS inh)
O=C(/C=C/c1ccccc1F)c1cccc([N+](=O)[O-])c1	tim10-1 inh 51.4 | tim10-1 confirm 47.9
COc1cccc(C(=O)NCCCNC(=O)c2ccco2)c1	none
CN(C)c1ccc(C(=O)c2ccc(O)cc2O)cc1	tim10-1 inh 41 | tim10-1 confirm inactive
COc1ccc(OC)c(C2=NOC(C(=O)NCc3cccnc3)C2)c1 (stereo not given)	none
O=C(/C=C/c1cccc([N+](=O)[O-])c1)NCCSCc1ccc(Cl)cc1	tim10-1 inh 45.3 | tim10-1 confirm inactive
Cc1ccc(NCc2nnc(SCC(=O)c3ccccc3)o2)c(C)c1	tim10-1 inh 42 (no result: PfHsp90 yeast 2) | tim10-1 confirm inactive
O=[N+]([O-])c1cc(/C=N/O)ccc1Oc1ccccc1Cl	PfHsp90 yeast 2 105.7, tim10-1 inh 54.5 | tim10-1 confirm 42.3
O=C(OCc1ccccc1)C1=[N+]([O-])OC(C(=O)OCc2ccccc2)C1c1c[nH]c2ccccc12 (stereo not given)	none (no result: SKKanGAS inh)
CCc1ccc(NC(=O)CSc2n[nH]c(=O)n2C2CC2)cc1	none (no result: NALP1 yeast inh, SKKanGAS inh)
O=C1C2C3C=CC(CC3)C2C(=O)N1c1ccc(F)cc1 (stereo not given)	none
Cc1cc(NC(=O)c2cc(C(C)(C)C)oc2C)no1	none
Cc1c(C(=O)NCc2cccnc2)oc2ccc(S(=O)(=O)N3CCCCC3)cc12	none
c1cnc2ccc(-c3ccc4ncccc4c3)cc2c1	none
Cc1nc([N+](=O)[O-])c(Br)n1CC(=O)c1ccc(Cl)cc1	tim10-1 inh 43 (no result: PfHsp90 yeast 2) | tim10-1 confirm 38
O=C(Nc1cccc(F)c1)/C(=C\c1cccnc1)NC(=O)c1cccs1	none (no result: PfHsp90 yeast 2)
Cc1ccccc1CN1C(=O)/C(=C\c2ccc(C(=O)NCCN3CCOCC3)cc2)Sc2ccccc21	tim10-1 inh 44.7 | tim10-1 confirm inactive
COc1ccc(N2CCC(CNC(=S)Nc3cccc(C)c3)C2)cc1 (stereo not given)	none
